The values that follow come from ChEMBL document CHEMBL1961873, “Compounds: GSK PKIS; Assays: Nanosyn kinase panel” (2012).

Assay [1] has as its target Ribosomal protein S6 kinase alpha-6 (Homo sapiens) (UniProt Q9UK32). Particulars: at 1 µM.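 Note: each value is a mean inhibition of RSK4 from a GSK PKIS panel screen.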
The target in assay [2] is T1, Serine/threonine-protein kinase Sgk1 (Homo sapiens) (UniProt O00141).
T1 sequence (whole entry): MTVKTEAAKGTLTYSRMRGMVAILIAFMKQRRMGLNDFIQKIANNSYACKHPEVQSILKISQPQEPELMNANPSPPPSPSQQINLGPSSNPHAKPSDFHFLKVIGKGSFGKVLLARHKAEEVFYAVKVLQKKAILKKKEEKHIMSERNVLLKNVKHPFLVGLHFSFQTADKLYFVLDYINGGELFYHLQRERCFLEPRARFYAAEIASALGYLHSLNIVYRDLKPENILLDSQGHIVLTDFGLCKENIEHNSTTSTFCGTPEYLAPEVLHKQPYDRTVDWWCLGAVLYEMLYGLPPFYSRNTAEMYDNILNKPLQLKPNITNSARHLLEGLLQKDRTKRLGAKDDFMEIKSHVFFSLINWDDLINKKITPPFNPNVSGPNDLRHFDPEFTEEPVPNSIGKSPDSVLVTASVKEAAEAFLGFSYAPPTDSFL
Conditions: at 0.1 µM.

The target in assay [3] is T1, Serine/threonine-protein kinase Sgk1 (Homo sapiens). Particulars: at 1 µM.
In assay [4] the target is T2, Serine/threonine-protein kinase Sgk2 (Homo sapiens) (UniProt Q9HBY8).
T2 sequence (whole entry): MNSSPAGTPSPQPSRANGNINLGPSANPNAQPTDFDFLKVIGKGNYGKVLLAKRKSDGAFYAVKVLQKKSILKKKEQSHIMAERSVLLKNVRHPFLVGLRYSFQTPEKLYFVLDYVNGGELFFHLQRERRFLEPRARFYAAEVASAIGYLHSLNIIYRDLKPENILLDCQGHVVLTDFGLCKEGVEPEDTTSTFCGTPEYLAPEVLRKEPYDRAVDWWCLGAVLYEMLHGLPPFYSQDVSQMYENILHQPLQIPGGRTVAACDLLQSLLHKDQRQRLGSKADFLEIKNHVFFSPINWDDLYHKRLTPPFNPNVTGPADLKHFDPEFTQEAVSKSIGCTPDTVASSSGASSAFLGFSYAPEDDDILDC
Conditions: at 0.1 µM.

For assay [5], the target named is T2, Serine/threonine-protein kinase Sgk2 (Homo sapiens). Particulars: at 1 µM.
For assay [6], the target named is T3, Serine/threonine-protein kinase Sgk3 (Homo sapiens) (UniProt Q96BR1).
T3 sequence (whole entry): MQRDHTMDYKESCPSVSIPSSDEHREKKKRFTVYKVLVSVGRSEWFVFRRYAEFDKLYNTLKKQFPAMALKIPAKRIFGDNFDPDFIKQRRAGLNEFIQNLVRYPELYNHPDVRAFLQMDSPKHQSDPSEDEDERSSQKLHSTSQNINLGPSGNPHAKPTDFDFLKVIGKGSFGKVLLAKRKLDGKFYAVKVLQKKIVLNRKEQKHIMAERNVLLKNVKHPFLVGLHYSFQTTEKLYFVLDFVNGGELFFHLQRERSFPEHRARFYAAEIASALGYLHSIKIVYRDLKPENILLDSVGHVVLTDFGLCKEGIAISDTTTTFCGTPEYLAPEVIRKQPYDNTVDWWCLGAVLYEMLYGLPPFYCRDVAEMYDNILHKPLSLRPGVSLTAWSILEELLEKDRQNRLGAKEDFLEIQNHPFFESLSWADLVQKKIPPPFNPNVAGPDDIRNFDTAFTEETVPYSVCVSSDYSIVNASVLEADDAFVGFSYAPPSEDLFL
Particulars: at 0.1 µM.

Assay [7] addresses T3, Serine/threonine-protein kinase Sgk3 (Homo sapiens). Particulars: at 1 µM.
For assay [8], the target named is 5'-AMP-activated protein kinase catalytic subunit alpha-1 (Homo sapiens) (UniProt Q13131). Conditions: at 0.1 µM.
Sequence of 5'-AMP-activated protein kinase catalytic subunit alpha-1 (Homo sapiens) (Q13131 whole entry, looked up): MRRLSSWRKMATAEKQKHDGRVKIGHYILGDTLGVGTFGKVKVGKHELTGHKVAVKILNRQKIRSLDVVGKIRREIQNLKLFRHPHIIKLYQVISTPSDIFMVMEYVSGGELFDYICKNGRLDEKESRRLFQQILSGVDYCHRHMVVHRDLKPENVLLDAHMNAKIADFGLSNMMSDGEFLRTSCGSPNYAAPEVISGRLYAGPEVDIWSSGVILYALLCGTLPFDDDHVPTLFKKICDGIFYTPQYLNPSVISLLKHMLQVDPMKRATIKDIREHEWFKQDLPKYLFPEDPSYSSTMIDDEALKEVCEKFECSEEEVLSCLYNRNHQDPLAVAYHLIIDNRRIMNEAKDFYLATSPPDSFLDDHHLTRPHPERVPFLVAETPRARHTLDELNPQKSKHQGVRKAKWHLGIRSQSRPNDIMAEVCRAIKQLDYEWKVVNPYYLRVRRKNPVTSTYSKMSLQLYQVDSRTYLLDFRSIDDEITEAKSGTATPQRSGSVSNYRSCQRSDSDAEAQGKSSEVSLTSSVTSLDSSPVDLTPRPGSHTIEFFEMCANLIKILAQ
Assay [9] shares this target. Particulars: at 1 µM.
In assay [10] the target is 5'-AMP-activated protein kinase catalytic subunit alpha-2 (Homo sapiens) (UniProt P54646). Conditions: at 0.1 µM.
Sequence of 5'-AMP-activated protein kinase catalytic subunit alpha-2 (Homo sapiens) (P54646 whole entry, looked up): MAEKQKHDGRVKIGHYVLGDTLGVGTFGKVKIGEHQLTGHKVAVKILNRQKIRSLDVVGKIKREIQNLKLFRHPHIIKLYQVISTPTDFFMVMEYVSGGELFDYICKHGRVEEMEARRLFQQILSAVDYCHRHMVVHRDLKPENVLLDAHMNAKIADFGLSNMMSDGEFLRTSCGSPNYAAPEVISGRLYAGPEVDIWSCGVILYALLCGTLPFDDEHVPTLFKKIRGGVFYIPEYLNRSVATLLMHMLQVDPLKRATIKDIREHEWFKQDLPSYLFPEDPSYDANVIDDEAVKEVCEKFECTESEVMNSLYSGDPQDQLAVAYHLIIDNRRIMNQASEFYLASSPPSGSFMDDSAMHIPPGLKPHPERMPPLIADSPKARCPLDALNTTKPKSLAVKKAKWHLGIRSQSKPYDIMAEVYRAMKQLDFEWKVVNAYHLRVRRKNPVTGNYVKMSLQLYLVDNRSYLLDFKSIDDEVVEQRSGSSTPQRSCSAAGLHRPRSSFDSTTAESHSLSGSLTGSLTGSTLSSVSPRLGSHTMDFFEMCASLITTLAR
The target is the same in assay [11]. Particulars: at 1 µM.
The target in assay [12] is T4, NUAK family SNF1-like kinase 1 (Homo sapiens) (UniProt O60285).
T4 sequence (whole entry): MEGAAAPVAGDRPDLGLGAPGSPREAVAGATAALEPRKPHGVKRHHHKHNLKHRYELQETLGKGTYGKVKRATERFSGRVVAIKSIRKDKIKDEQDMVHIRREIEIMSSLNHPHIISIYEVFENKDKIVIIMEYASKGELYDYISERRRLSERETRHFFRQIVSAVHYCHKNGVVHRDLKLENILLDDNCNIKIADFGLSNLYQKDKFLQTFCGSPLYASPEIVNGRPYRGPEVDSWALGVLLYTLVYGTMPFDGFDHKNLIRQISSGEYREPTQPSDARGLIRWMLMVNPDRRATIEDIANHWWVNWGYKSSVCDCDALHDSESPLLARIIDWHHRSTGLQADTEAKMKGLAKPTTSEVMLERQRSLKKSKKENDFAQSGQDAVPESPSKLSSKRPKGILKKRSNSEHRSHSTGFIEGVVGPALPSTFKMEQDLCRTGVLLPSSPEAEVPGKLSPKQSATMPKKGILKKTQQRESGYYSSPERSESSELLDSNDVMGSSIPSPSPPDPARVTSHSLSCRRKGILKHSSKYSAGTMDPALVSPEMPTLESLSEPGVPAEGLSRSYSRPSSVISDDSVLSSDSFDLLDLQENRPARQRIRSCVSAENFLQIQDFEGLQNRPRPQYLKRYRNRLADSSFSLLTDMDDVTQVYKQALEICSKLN
Particulars: at 0.1 µM.

Assay [13] has as its target T4, NUAK family SNF1-like kinase 1 (Homo sapiens). Particulars: at 1 µM.
Assay [14] deals with T5, Serine/threonine-protein kinase BRSK1 (Homo sapiens) (UniProt Q8TDC3).
T5 sequence (whole entry): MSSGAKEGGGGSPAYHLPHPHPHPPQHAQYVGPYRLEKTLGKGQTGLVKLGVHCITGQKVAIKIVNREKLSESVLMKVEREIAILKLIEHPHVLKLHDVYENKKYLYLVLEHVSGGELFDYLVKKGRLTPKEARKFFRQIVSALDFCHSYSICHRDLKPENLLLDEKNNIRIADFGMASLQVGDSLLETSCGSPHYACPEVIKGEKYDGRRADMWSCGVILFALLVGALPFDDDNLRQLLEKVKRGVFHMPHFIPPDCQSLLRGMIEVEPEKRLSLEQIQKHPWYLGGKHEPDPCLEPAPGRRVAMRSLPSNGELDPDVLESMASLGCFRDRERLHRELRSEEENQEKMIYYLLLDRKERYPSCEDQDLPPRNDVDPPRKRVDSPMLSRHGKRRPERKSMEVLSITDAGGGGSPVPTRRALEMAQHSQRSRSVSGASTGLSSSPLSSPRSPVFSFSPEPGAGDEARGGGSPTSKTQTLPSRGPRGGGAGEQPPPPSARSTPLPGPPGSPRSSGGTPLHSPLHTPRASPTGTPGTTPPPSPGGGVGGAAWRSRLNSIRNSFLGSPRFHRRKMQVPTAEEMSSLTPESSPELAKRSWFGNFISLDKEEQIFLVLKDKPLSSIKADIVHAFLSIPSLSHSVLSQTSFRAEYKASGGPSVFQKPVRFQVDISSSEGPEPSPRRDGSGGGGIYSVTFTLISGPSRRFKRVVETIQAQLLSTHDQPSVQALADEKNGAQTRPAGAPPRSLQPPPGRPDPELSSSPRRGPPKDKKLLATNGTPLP
Conditions: at 0.1 µM.

For assay [15], the target named is T5, Serine/threonine-protein kinase BRSK1 (Homo sapiens). Particulars: at 1 µM.
Assay [16] has as its target T6, Serine/threonine-protein kinase BRSK2 (Homo sapiens) (UniProt Q8IWQ3).
T6 sequence (whole entry): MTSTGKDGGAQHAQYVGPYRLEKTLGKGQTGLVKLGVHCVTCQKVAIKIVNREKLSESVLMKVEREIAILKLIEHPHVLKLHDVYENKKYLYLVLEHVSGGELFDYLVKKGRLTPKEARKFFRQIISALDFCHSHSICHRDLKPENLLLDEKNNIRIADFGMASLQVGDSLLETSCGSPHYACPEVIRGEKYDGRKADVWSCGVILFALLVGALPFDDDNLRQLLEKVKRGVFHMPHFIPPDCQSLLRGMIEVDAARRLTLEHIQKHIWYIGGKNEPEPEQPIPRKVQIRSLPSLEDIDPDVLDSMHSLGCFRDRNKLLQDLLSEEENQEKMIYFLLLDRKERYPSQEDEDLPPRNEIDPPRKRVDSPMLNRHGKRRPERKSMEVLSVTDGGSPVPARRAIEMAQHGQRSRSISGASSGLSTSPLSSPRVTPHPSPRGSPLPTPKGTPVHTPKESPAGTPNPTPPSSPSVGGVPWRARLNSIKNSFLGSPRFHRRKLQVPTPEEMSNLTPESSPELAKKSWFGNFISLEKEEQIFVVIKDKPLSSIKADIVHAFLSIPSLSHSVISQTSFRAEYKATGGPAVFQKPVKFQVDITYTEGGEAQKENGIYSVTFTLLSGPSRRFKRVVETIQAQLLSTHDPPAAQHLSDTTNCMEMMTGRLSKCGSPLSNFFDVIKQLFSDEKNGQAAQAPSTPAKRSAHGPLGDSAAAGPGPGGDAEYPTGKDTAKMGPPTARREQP
Conditions: at 0.1 µM.

Assay [17] addresses T6, Serine/threonine-protein kinase BRSK2 (Homo sapiens). Conditions: at 1 µM.
The target in assay [18] is Calcium/calmodulin-dependent protein kinase type 1D (Homo sapiens) (UniProt Q8IU85). Particulars: at 0.1 µM.
Sequence of Calcium/calmodulin-dependent protein kinase type 1D (Homo sapiens) (Q8IU85 whole entry, looked up): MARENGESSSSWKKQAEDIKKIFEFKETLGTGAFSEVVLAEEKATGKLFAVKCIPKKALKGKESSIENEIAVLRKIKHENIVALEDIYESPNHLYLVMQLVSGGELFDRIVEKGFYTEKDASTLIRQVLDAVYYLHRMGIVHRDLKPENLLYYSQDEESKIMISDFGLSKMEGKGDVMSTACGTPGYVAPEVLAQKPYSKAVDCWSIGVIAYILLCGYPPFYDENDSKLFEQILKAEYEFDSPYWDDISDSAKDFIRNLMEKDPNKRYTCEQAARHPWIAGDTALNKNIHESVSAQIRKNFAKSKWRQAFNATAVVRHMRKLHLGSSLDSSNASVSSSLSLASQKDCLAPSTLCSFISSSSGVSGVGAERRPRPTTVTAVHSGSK
The target is the same in assay [19]. Particulars: at 1 µM.
The target of assay [20] is Calcium/calmodulin-dependent protein kinase type II subunit alpha (Homo sapiens) (UniProt Q9UQM7). Particulars: at 0.1 µM.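 Note: reported values are averages (mean inhibition of CAMK2A).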
Sequence of Calcium/calmodulin-dependent protein kinase type II subunit alpha (Homo sapiens) (Q9UQM7 whole entry): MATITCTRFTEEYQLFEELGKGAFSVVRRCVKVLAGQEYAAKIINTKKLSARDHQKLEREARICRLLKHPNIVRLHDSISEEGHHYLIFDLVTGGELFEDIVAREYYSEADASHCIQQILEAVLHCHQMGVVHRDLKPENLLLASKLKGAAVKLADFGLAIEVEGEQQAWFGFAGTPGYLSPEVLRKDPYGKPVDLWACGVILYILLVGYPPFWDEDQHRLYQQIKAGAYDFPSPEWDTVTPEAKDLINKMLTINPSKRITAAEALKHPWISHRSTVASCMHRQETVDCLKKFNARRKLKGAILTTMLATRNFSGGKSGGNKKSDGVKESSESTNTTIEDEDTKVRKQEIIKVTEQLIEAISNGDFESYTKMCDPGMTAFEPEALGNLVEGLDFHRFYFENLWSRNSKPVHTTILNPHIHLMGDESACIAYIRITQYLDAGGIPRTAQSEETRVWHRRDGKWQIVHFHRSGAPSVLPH

Molecules are shown by their SMILES.

Sequence of Ribosomal protein S6 kinase alpha-6 (Homo sapiens) (Q9UK32 whole entry): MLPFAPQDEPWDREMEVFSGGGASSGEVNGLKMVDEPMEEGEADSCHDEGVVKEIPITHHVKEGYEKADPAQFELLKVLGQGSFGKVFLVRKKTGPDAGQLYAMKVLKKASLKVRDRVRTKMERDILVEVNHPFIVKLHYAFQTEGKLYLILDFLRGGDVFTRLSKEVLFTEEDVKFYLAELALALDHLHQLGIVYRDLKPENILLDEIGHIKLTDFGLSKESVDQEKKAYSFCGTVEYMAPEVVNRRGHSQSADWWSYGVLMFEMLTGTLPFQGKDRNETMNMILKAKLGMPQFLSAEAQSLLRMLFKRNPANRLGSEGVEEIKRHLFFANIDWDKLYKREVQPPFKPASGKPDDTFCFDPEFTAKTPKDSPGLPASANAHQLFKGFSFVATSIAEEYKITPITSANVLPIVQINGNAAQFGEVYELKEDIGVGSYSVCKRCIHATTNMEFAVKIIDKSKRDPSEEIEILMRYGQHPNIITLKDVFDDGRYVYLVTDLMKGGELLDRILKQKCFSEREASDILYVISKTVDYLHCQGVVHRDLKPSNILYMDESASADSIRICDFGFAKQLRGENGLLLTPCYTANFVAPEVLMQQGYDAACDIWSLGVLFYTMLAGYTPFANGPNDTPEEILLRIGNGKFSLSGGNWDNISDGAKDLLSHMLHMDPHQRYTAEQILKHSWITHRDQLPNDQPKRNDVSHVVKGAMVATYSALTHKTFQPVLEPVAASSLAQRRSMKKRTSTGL

On to `Cn1cc(C=C2C(=O)Nc3cccnc32)c2ccccc21`, for which the inhibition was 10.2% in assay [1]; 1.6% in assay [2]; 5.51% in [3]; -2.41% in assay [4]; 1.75% in assay [5]; 1.35% in assay [6]. Also, the inhibition in [7] was found to be 0.63%; in assay [8], 5.84%; in [9], 14.8%; in assay [10] it was 4.46%; in assay [11], 8.64%; in [12] it was 8.91%. In addition, the inhibition was 44.5% in assay [13]; 4.71% in [14]; 12.3% in assay [15]; 6.03% in assay [16]; 12.3% in assay [17]; 0.99% in assay [18]. Also, the inhibition came out at 2.41% in assay [19] and 1.58% in assay [20].
On to `O=C1NC(=O)C(c2ccc(Cl)cc2)=C1Nc1ccc(Cl)c(C(=O)O)c1`, for which the inhibition is -1.03% in assay [1]; 1.08% in assay [2]; -1.96% in assay [3]; -3.55% in assay [4]; -0.77% in assay [5]; -1.08% in [6]. Moreover, the inhibition in assay [7] was -4.32%; in [8], -0.6%; in assay [9] it was -0.54%; in assay [10], 0.26%; in assay [11], -0.57%; in [12], 1.82%. Also, the inhibition in assay [13] is 3.54%; in [14], -0.49%; in [15], 0.55%; in assay [16] it was 0.35%; in assay [17] it was -1.78%; in assay [18], -0.66%. Also, the inhibition in [19] is 4.19%; in assay [20], -2.83%.
For the molecule `NS(=O)(=O)c1ccc(N/N=C2\C(=O)Nc3ccc(C(=O)NCCc4c[nH]cn4)cc32)cc1`, the inhibition in assay [1] was found to be 22.2%; in assay [2], 4.44%; in assay [3] it was 14.1%; in assay [4], 4.28%; in [5], 5.53%; in [6], 3.07%. In addition, the inhibition in assay [7] worked out at 4.22%; in [8] it was 57.3%; in assay [9], 86.6%; in assay [10], 23.9%; in [11] it was 63.6%; in [12], 54.2%. The inhibition turned out to be 83.5% in assay [13]; 21.6% in assay [14]; 63.5% in [15]; 34.6% in [16]; 74.9% in assay [17]; 1.24% in assay [18]. For the same molecule, the inhibition stood at 3.93% in assay [19] and 5.62% in [20].

A word on the inhibition: it is the drop in the measured response relative to a control, in per cent.
